Data reported in PubChem BioAssay AID1159580 (chemical genetic matrix, 2015).
Several values for one entry are separate records, joined by “and”; a condition that tells them apart may be missing. Equal entries are not always repeated. The campaign covered roughly 5,500 compounds. About 2,000 (36%) were called active. Another 18% or so got no clear call; they are omitted. No stated cut-off is given here; in the data, active means normalized growth mostly below about 0.91 (no sharp cut-off); inconclusive means no clear call, values can overlap the other calls; inactive means mostly above about 0.92. Some of the results follow.

Test: chemical genetic growth profiling, strain panel (AID 1159580);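 further: tested at 20 µM; growth read once vehicle control cultures reached saturation at 30 °C; 1 = growth at the plate median or of vehicle wells; lower values mean less growth of the strain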
Details: S. cerevisiae deletion strains, growth OD

Measured: normalized growth

N#C/C(=C\c1ccc(O)cc1)C(=O)O
inactive: locus YAL013W, strain DEP1, hits give low values 0.988 | locus YAL021C, strain ccr4, hits give low values 0.979 | locus YAL026C, strain drs2, hits give low values 1 | locus YAL030W, strain snc1, hits give low values 1.01 | locus YBL061C, strain skt5, hits give low values 1.01 | locus YBR009C, strain hhf1, hits give low values 1.02 | locus YBR021W, strain FUR4, hits give low values 1.02 | locus YBR023C, strain chs3, hits give low values 1 | locus YBR171W, strain sec66, hits give low values 0.991 | locus YBR229C, strain ROT2, hits give low values 0.956 | locus YBR231C, strain swc5, hits give low values 1.01 | locus YBR279W, strain paf1, hits give low values 1 | locus YCL011C, strain gbp2, hits give low values 0.987 | locus YCL016C, strain dcc1, hits give low values 1.01 | locus YCL029C, strain bik1, hits give low values 0.997 | locus YCL061C, strain MRC1, hits give low values 0.993 | locus YCL069W, strain vba3, hits give low values 0.996 | locus YCR088W, strain abp1, hits give low values 0.987 | locus YDL005C, strain med2, hits give low values 0.997 | locus YDL035C, strain GPR1, hits give low values 0.994 | locus YDL040C, strain nat1, hits give low values 1 | locus YDL074C, strain BRE1, hits give low values 0.966 | locus YDL101C, strain DUN1, hits give low values 0.951 | locus YDL134C, strain PPH21, hits give low values 0.987 | locus YDL185W, strain tfp1, hits give low values 0.976 | locus YDL192W, strain arf1, hits give low values 0.993 | locus YDR001C, strain nth1, hits give low values 0.996 | locus YDR069C, strain doa4, hits give low values 1 | locus YDR101C, strain arx1, hits give low values 1.01 | locus YDR137W, strain rgp1, hits give low values 0.992 | locus YDR150W, strain NUM1, hits give low values 0.981 | locus YDR159W, strain sac3, hits give low values 1.01 | locus YDR162C, strain NBP2, hits give low values 0.937 | locus YDR195W, strain ref2 0.988 | locus YDR297W, strain sur2, hits give low values 0.997 | locus YDR318W, strain mcm21, hits give low values 1.04 | locus YDR334W, strain swr1, hits give low values 0.961 | locus YDR335W, strain msn5, hits give low values 1 | locus YDR388W, hits give low values 1.01 | locus YDR392W, strain spt3, hits give low values 0.972 | locus YDR502C, strain sam2, hits give low values 0.987 | locus YEL003W, strain gim4, hits give low values 0.989 | locus YEL037C, strain rad23, hits give low values 0.986 | locus YEL061C, strain CIN8 (second series), hits give low values 0.984 | locus YEL061C, strain CIN8, hits give low values 0.984 | locus YER015W, strain faa2, hits give low values 1 | locus YER016W, strain bim1, hits give low values 1.01 | locus YER110C, hits give low values 0.999 | locus YER111C, strain swi4, hits give low values 0.999 | locus YER155C, strain BEM2 (second series), hits give low values 1.01 | locus YER155C, strain BEM2, hits give low values 0.987 | locus YER167W, strain BCK2, hits give low values 1.01 | locus YFR010W, strain ubp6, hits give low values 0.983 | locus YGL078C, strain dbp3, hits give low values 0.985 | locus YGL086W, strain mad1, hits give low values 1.02 | locus YGL167C, strain pmr1, hits give low values 1.01 | locus YGL173C, strain kem1, hits give low values 1 | locus YGL227W, strain vid30, hits give low values 0.998 | locus YGL240W, strain doc1, hits give low values 1.03 | locus YGL248W, strain PDE1, hits give low values 0.976 | locus YGL253W, strain hxk2, hits give low values 0.999 | locus YGR078C, strain PAC10, hits give low values 0.97 | locus YGR135W, strain pre9, hits give low values 0.988 | locus YGR229C, strain SMI1, hits give low values 0.996 | locus YGR252W, strain gcn5, hits give low values 1.09 | locus YHR013C, strain ard1, hits give low values 1.02 | locus YHR027C, strain rpn1, hits give low values 0.99 | locus YHR030C, strain SLT2, hits give low values 0.997 and 1.06 | locus YHR079C, strain IRE1 (second series), hits give low values 1 | locus YHR079C, strain IRE1, hits give low values 1.07 | locus YHR094C, strain hxt1, hits give low values 0.998 | locus YHR129C, strain ARP1, hits give low values 0.986 | locus YHR142W, strain chs7, hits give low values 0.954 | locus YHR200W, strain rpn10, hits give low values 0.996 | locus YIL066C, strain RNR3, hits give low values 0.981 | locus YIL073C, strain SPO22, hits give low values 1.1 | locus YIL125W, strain kgd1, hits give low values 0.997 | locus YIR030C, strain dcg1, hits give low values 0.988 | locus YJL092W, strain hpr5, hits give low values 0.979 | locus YJL095W, strain BCK1 (second series), hits give low values 1 | locus YJL095W, strain BCK1, hits give low values 0.979 and 1.08 | locus YJL115W, strain asf1, hits give low values 0.988 | locus YJL129C, strain trk1, hits give low values 0.98 | locus YJL134W, strain LCB3, hits give low values 0.983 | locus YJL154C, strain vps35, hits give low values 0.975 | locus YJL164C, strain tpk1, hits give low values 1 | locus YJL166W, strain qcr8, hits give low values 1.01 | locus YJL168C, strain set2, hits give low values 0.992 | locus YJL187C, strain SWE1 (second series), hits give low values 0.96 | locus YJL187C, strain SWE1, hits give low values 1 | locus YJR043C, strain POL32, hits give low values 1.04 | locus YJR066W, strain TOR1, hits give low values 0.992
